Experimental data: PubChem BioAssay AID2716 (Broad Institute, 2010)
The campaign covered roughly 320,000 compounds. About 3,300 (1%) were called active. This excerpt belongs to a sample that is enriched for actives. Values without a mark were called inactive.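 The calls were made as follows: active = every valid replicate shows activation above 250% relative to neutral control wells; inactive = the rest, any valid replicate at or below 250%.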

test: restored growth of temperature-sensitive Mot1-301 yeast – S. cerevisiae, ATP luminescence, 38.5C, SUMOylation pathway inhibitor project, primary screen (AID 2716);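 also: OY570 slx delta 5 strain wells were the positive control but not used for scaling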; settings: S. cerevisiae Mot1-301 growth rescue, at 18.8 µM, stronger effect = higher value, percent above DMSO median, 100 means doubled

Structure (SMILES) | growth rescue
CCCCc1cc(=O)oc2cc(C)cc(OCc3nn[nH]n3)c12 | 64.1%
O=C(CCCCCN1C(=O)c2cccc3cccc(c23)C1=O)NCc1ccco1 | -8.72%
O=C(Nc1ccncc1)c1c(F)cccc1F | -9.16%
COC(=O)c1c(-c2cccs2)csc1NC(=O)CSc1ncnc2sc(C)c(C)c12 | -4.24%
O=C1CC2(CCCCC2)Oc2ccc(OCC(=O)N3CCOCC3)cc21 | -29.5%
CC1C(=O)N2CCCc3cc(S(=O)(=O)NCc4ccc(F)cc4)cc1c32 (configuration not stated) | -4.02%
CC1CN(C(=S)Nc2cccc(F)c2)CC(C)O1 (configuration not stated) | -11.7%
CCOC(=O)C1CCN(C(=O)Cn2nc(C)c3c(C)n(-c4ccccc4)nc3c2=O)CC1 | 34.9%
Cc1ccc(S(=O)(=O)CC(=O)Nc2c(C)n(C)n(-c3ccccc3)c2=O)cc1 | -28%
COC(=O)c1ccc2c(C(C)(C)O)c(C(C)(C)O)[nH]c2c1 | 6.47%
Cc1cccc(NC(=S)N(CCN(C)C)C(C)c2ccco2)c1 (configuration not stated) | 58.7%
CC(=O)N(c1ccc2oc(=O)sc2c1)S(=O)(=O)c1ccc(C)cc1 | 1.25%
Nc1nc(SCCOc2ccccc2)n[nH]1 | -18.7%
COc1ccc(CNC(=O)COC(=O)c2ccc(C)c(S(=O)(=O)N3CCOCC3)c2)cc1OC | -6.82%
CCC(CC)C(=O)Nc1ccc(S(=O)(=O)Nc2nccs2)cc1 | 441% (active)
CSCCC(NC(=O)c1ccccc1)C(=O)N1CCCCCCC1 (configuration not stated) | -4.42%
COc1ccc(-c2cn(-c3ccc(C)cc3)c(=O)n2CC(=O)Nc2ccc(OC)c(OC)c2)cc1 | 737% (active)
COc1cc(CNCc2ccc3c(c2)OCO3)c([N+](=O)[O-])cc1OC | 1080% (active)
CCN1CCCC1CNC(=O)c1cc2c(=O)n(C)c3ccccc3c2n1C (configuration not stated) | -15.2%

Structure (SMILES) | growth rescue
COCc1c(C(=O)N/N=C\c2cccnc2)nnn1-c1nonc1N | 0.433%
CCc1cc(C(=O)Nc2nnc(C3CC3)s2)sc1C | -5.84%
Cc1ccccc1CN1CCNC(=O)C1CC(=O)NCCC1=CCCCC1 (configuration not stated) | -4.34%
O=C(COc1ccc2c3c(c(=O)oc2c1)CCCC3)NCC(O)c1ccccc1 (configuration not stated) | 1.8%
CCCCNC(=O)Cn1nc(C)c(S(=O)(=O)N2CCOCC2)c1C | -1.53%
O=C(CSc1nc2[nH]c(=O)[nH]c(=O)c2s1)Nc1cccc(F)c1 | -17.9%
Cc1ccc(Cc2nnc(SCC(=O)Nc3ccccc3C)[nH]c2=O)cc1 | 579% (active)
COc1ccc(Cl)cc1-n1c(C)cc(C(=O)OCC(=O)N2CC(=O)Nc3ccccc32)c1C | -14.8%
CCCC(=O)Nc1nc2ccc(NC(=O)c3c(F)c(F)c(OC)c(F)c3F)cc2s1 | -0.657%
CC1CCN(S(=O)(=O)c2ccc3[nH]c(=O)ccc3c2)CC1 | 14.3%
CN(C)/C(CN1CCCCC1)=C1\N=C(c2ccccc2)OC1=O | 1740% (active)
CSc1ccc(S(=O)(=O)NC2CCCCC2)cc1 | 5.7%
CSc1nc2ccc(NC(=O)c3c(F)cccc3F)cc2s1 | 423% (active)
COc1ccccc1OC(C)C(=O)Nc1ccc(S(=O)(=O)Nc2nccs2)cc1 (configuration not stated) | 7.27%
COC(=O)/C=C\C(=O)Nc1cccc([N+](=O)[O-])c1 | 362% (active)
CCC(C)[C@H]1COCCS(=O)(=O)N1Cc1ccc(C)cc1 (some centres not stated) | 881% (active)
O=C(c1cccc(F)c1)N1CCC(O)(c2cccnc2)CC1 | 16%
C=Cc1ccc(C(=O)N2CCCC(CCC(=O)N3CCN(c4ccccn4)CC3)C2)cc1 (configuration not stated) | -28.8%
O=C(O)c1c(NC(=O)N2CCCC2)sc2c1CCCC2 | 2.52%

Structure (SMILES) | growth rescue
COc1ccc(NC(=O)CSc2ccc(-c3ccco3)nn2)c(OC)c1 | -3.7%
COc1ccc(CCNC(=O)Cc2ccc(C)cc2)cc1OC | 102%
COc1ccc(NC(=O)C2=CC(c3ccc(OC)c(OC)c3)=NS(=O)(=O)N2C)cc1 | 12.2%
NS(=O)(=O)c1cc2c(cc1Cl)NC(C(Cl)Cl)NS2(=O)=O (configuration not stated) | -7.27%
O=C(CSc1nnc(-c2ccccn2)n1-c1ccccc1)Nc1ccc2c(c1)OCO2 | 354% (active)
COc1ccc(CNC(=O)COc2cccnc2[N+](=O)[O-])cc1 | -4.39%
O=C(COc1ccccc1[N+](=O)[O-])N/N=C/c1ccc[nH]1 | -23.4%
CCNC(=O)CC1C(=O)N(c2ccc(F)cc2)C(=O)N1Cc1cccs1 (configuration not stated) | -6.29%
CCCNC(=O)CCn1cc(-c2ccc(OC)cc2)nc1CCN | -5.76%
N#CCc1ccc(OC(=O)c2cccnc2)cc1 | 9.1%
CC(=O)c1ccc(NC(=O)CSc2nc3ccccc3c(=O)n2CCCN2CCOCC2)cc1 | -18.7%
COC(=O)c1cc2n(n1)CCCNC2=O | 0.35%
CCCC(=O)N(CCN1CCOCC1)c1nc2ccc(OCC)cc2s1 | 371% (active)
Cc1cc(C)cc(OCC(=O)NC(C)c2ccccc2)c1 (configuration not stated) | 14.1%
Cc1ccc2c(c1)C(O)(CC(=O)c1cccnc1)C(=O)N2 (configuration not stated) | 1220% (active)
Cc1ccc(S(=O)(=O)n2cnc3ccccc32)c(C)c1 | -12.4%
CC(C)n1c(O)c(N=Nc2ccccn2)c2ccccc21 | 421% (active)
Cc1cc(C)c(S(=O)(=O)Nc2c(C)n(C)n(-c3ccccc3)c2=O)cc1[N+](=O)[O-] | -5.42%
CC(=O)Oc1ccccc1C1=NN(C(C)=O)C(c2ccccc2)C1 (configuration not stated) | -0.218%
